PubChem BioAssay (NCI)
About 83,000 compounds went through this panel and 20% of them were active in at least one assay; those are over-represented in the sample as a whole.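 A percent growth of 40 corresponds to 60% growth inhibition; 0 means no net growth; -100 means all cells died. Active threshold: below 10.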 Activity calls are given as the source filed them.

tested on: HCC-2998 colon; assay: NCI-60 one-dose screen, 48 h (100 = growth as untreated, 0 = no growth, -100 = all killed); details: 10 µM unless noted

Structure (SMILES) | growth
CCC(=O)Nc1cc2c(cc1Cl)-c1ccccc1C2 | 87% (inactive)
FC(F)(F)c1ccc(-c2cnc(-c3nn[nH]n3)nc2NC2CCCCCC2)cc1 | 60.6% [50 µM] (inactive)
CCn1cnc(C[C@H](NC(=O)[C@H](CCCCNC(=O)Nc2cc(C(F)(F)F)cc(C(F)(F)F)c2)NC(=O)Nc2cc(C(F)(F)F)cc(C(F)(F)F)c2)C(=O)OC)c1 | -20.8% [100 µM] (active)
O=c1ncc(-c2ccc(C(F)(F)F)cc2)c(NC2CCCCCC2)[nH]1 | 98.1% (inactive)
Nc1nc(Nc2ccccc2SSc2ccccc2Nc2nc(N)nc(-c3cccc(Cl)c3)n2)nc(-c2cccc(Cl)c2)n1 | 110% (inactive)
Cc1ccc2nc3c(n2c1)C(=O)C(=O)c1ccccc1-3 | -54% (active)
O=C1NC(=S)S/C1=C\c1cc(Br)ccc1O | 103% (inactive)
O=C1OC2(c3ccccc31)c1ccccc1-c1ccccc12 | 88.4% (inactive)
Cc1sc2nc(NCCc3cccs3)[nH]c(=O)c2c1C | 101% (inactive)
COc1cc(/C=N/OC(=O)Nc2ccccc2)cc(OC)c1OC | 106% (inactive)
CSc1nc2nc3c(nc2c(=O)n1C)C(=O)c1ccccc1C3=O | -70.1% (active)
O=C(CNc1ccc2c(c1)C(=O)c1ccccc1C2=O)Nc1ccc2c(c1)C(=O)c1ccccc1C2=O | -93.3% (active)
Nc1ccc2c(c1Br)Cc1ccccc1-2 | 99.1% (inactive)
c1ccc2c(-c3nc4ccccc4[nH]3)cccc2c1 | 57.5% (inactive)
O=C(O)c1ccc2cccnc2c1O | 10.2% (inactive)
